High-throughput results (PubChem BioAssay)
Cav32 inh: inhibitors of human Cav3.2 T-type calcium channel; O95180; B-score at 10 µM; actives 4% (n = 100,000); Cav3.2-expressing cells, Fluo-4 calcium fluorescence FDSS; active compounds read low;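 active means single-dose well whose peak fluorescence ratio is a statistical outlier from its plate by either plate-standardised score or position-corrected B-score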
CYP2C9 inhib: blocks human cytochrome P450 2C9; P11712; inhibition, % at 5 µM; CYP2C9 Supersomes, luciferin-H conversion, luminescence; actives 20% (n = 96,000); AID 777;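 active means blocking of liver enzyme CYP2C9 beyond about 50% at 5 µM, limit read from the data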
Target sequence (P11712 whole entry, looked up): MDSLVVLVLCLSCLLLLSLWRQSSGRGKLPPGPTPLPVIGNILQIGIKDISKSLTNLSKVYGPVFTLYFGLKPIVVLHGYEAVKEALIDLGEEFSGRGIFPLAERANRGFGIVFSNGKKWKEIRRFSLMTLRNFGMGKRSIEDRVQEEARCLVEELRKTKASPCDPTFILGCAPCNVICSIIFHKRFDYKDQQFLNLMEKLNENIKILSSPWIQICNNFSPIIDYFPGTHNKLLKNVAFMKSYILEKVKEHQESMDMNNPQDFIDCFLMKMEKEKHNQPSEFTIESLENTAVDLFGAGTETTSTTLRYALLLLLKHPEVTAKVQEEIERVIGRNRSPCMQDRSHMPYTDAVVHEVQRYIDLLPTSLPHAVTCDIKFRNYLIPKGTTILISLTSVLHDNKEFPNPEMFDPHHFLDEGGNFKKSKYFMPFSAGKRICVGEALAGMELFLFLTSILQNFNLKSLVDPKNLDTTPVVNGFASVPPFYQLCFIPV
CYP2C19 inhib: human CYP2C19 inhibition; P33261; CYP2C19 Supersomes, luciferin-H EGE luminescence, 30 min; inhibition, % at 5 µM; actives 21% (n = 96,000); AID 778;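 active means CYP2C19 inhibition above a set limit at 5 µM in the primary screen, cut at about 50% in these data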;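 further: plate controls were negative control wells for no effect and 2.5 mM tranylcypromine positive control for full effect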
CYP2C9 activ: increases human cytochrome P450 2C9 activity. P11712. recombinant CYP2C9, luciferin-H conversion, luminescence; active compounds read high; factor 1 = untreated enzyme, 0 = blocked. activation factor at 5 µM. actives 1.4% (n = 96,000);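 active means activation factor of 2 or more for CYP2C9 at a 5 µM dose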;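 further: 0 = sulfaphenazole-blocked wells and 1 = vehicle-only wells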
CYP2C19 act: increases human CYP2C19 enzyme activity; P33261; recombinant CYP2C19, luciferin-H EGE luminescence; active compounds read high; 0 = fully inhibited enzyme, 1 = untreated enzyme; activation factor at 5 µM; 96,000 tested, under 10 active;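 active means activation factor of at least 2 at 5 µM in the primary screen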;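 further: 0 = wells with 2.5 mM tranylcypromine and 1 = vehicle-only wells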
* hit, by the source's call. In the library only some 27% were active in any assay of this set; here they are far more common.

`Cc1cccc(COCC(Cc2ccccc2)N2CCN(C(=O)c3cc(Cl)cc(Cl)c3)CCC2=O)c1` (stereo not given) gave Cav32 inh -3.4*.
O=C(c1cccc(S(=O)(=O)NCc2ccccc2)c1)N1CCN(Cc2ccccc2)CC1 was read as Cav32 inh -1.6, CYP2C9 inhib 30, CYP2C19 inhib 65*, CYP2C9 activ 0.7 and CYP2C19 act 0.4.
`CN1CCC(N(C)CC(=O)Nc2cccc(Oc3ccccc3)c2)CC1` gave Cav32 inh -0.006, CYP2C9 inhib -21, CYP2C19 inhib -22, CYP2C9 activ 1.2 and CYP2C19 act 1.2.
CCSc1nc2ccccc2n1Cc1nc(N)nc(N(C)C)n1 was read as Cav32 inh -0.13, CYP2C9 inhib 66*, CYP2C19 inhib 90*, CYP2C9 activ 0.3 and CYP2C19 act 0.1.
`COc1cccc(C(=O)COC(=O)C(C)N2C(=O)c3ccccc3C2=O)c1` (stereo not given) gave Cav32 inh -2.8, CYP2C9 inhib 5, CYP2C19 inhib 25, CYP2C9 activ 1 and CYP2C19 act 0.8.
Cc1occc1-c1nnc(SCC(=O)N(C)CCC#N)n1N was read as Cav32 inh 0.67, CYP2C9 inhib 4, CYP2C19 inhib 6, CYP2C9 activ 1 and CYP2C19 act 0.9.
For CCCC(=O)Nc1nc(-c2ccc3c(c2)OCCO3)cs1 the results were Cav32 inh -1.5, CYP2C9 inhib 86*, CYP2C19 inhib 13, CYP2C9 activ 0.1 and CYP2C19 act 0.9.
Screening O=C1C2C(c3ccccc3)C=CC(c3ccccc3)C2C(=O)N1c1ccncc1 (stereo not given) returned Cav32 inh -0.53, CYP2C9 inhib 82*, CYP2C19 inhib 97*, CYP2C9 activ 0.2 and CYP2C19 act 0.
For CC(CNC(=O)CC(C)(C)C)NC(=O)CC(C)(C)C (stereo not given) the results were Cav32 inh -0.13.
For CC(Sc1nc(-c2ccccc2)nc2c1COC(C)(C)C2)C(=O)N1CCOCC1 (stereo not given) the results were Cav32 inh 1.2, CYP2C9 inhib 27, CYP2C19 inhib 46, CYP2C9 activ 0.7 and CYP2C19 act 0.5.
Screening CC(=O)/C(=C/N(C)C)Sc1ccc(C)cc1 returned Cav32 inh -0.11, CYP2C9 inhib 27, CYP2C19 inhib 73*, CYP2C9 activ 0.7 and CYP2C19 act 0.3.
Screening CCn1c(=O)cc(C(=O)OC)sc1=Nc1ccc(F)c(F)c1 returned Cav32 inh -0.19, CYP2C9 inhib 75*, CYP2C19 inhib 98*, CYP2C9 activ 0.3 and CYP2C19 act 0.
Screening COCCCNC(=O)C(=O)N/N=C/c1ccc(OCC(=O)Nc2cccc(Cl)c2C)c(OC)c1 returned Cav32 inh -0.15, CYP2C9 inhib 3, CYP2C19 inhib 9, CYP2C9 activ 1 and CYP2C19 act 0.9.
Screening COc1ccc(/C=N/Nc2nccnc2Cl)cc1 returned Cav32 inh 0.75, CYP2C9 inhib 37, CYP2C19 inhib 77*, CYP2C9 activ 0.6 and CYP2C19 act 0.2.
Screening CCCCNC(=O)Nc1cnn(CC)c1C(N)=O returned Cav32 inh 0.74, CYP2C9 inhib -4, CYP2C19 inhib -1, CYP2C9 activ 1 and CYP2C19 act 1.
CCOC(=O)CNC(=O)c1ccc2[nH]c3c(c2c1)CCCC3 was read as Cav32 inh 0.026, CYP2C9 inhib 34, CYP2C19 inhib 24, CYP2C9 activ 0.7 and CYP2C19 act 0.8.
Screening O=C(CSc1nnc2c(Cl)cc(C(F)(F)F)cn12)Nc1ccc2c(c1)OCO2 returned Cav32 inh 0.048, CYP2C9 inhib 32, CYP2C19 inhib 30, CYP2C9 activ 0.7 and CYP2C19 act 0.7.
For CCOC(=O)c1cccc(NC(=O)C2CCCN(S(=O)(=O)c3c(C)nn(C)c3C)C2)c1 (stereo not given) the results were Cav32 inh 0.29, CYP2C9 inhib 93*, CYP2C19 inhib 83*, CYP2C9 activ 0.1 and CYP2C19 act 0.2.
COC(=O)c1[nH]c2ccccc2c1NC(=O)CNC1CCCCC1 was read as Cav32 inh 0.65, CYP2C9 inhib -17, CYP2C19 inhib -11, CYP2C9 activ 1.2 and CYP2C19 act 1.1.
For COc1cccc(N(C(=O)Cn2nnc(-c3cccs3)n2)C(C(=O)NC(C)C)c2ccc(C)o2)c1 (stereo not given) the results were Cav32 inh -0.082, CYP2C9 inhib 8, CYP2C19 inhib 7, CYP2C9 activ 0.9 and CYP2C19 act 0.9.
Screening COc1ccc(C(=O)N=c2sc3c(C)ccc(OC)c3n2C)cc1 returned Cav32 inh -2.8, CYP2C9 inhib 53*, CYP2C19 inhib 30, CYP2C9 activ 0.5 and CYP2C19 act 0.7.
`O=C1CC(C(=O)Nc2ccccc2)C2(CCCCC2)O1` (stereo not given) gave Cav32 inh -0.0066, CYP2C9 inhib 31, CYP2C19 inhib 18, CYP2C9 activ 0.7 and CYP2C19 act 0.8.
N#CC1=C(SCC(N)=O)NC2=C(C(=O)c3ccccc32)C1c1ccc(Cl)cc1 (stereo not given) was read as Cav32 inh 0.46, CYP2C9 inhib 63*, CYP2C19 inhib 48, CYP2C9 activ 0.4 and CYP2C19 act 0.5.
`CCOC(=O)C(C(=O)OCC)C1CS(=O)(=O)CC1C(C(=O)OCC)C(=O)OCC` (stereo not given) gave Cav32 inh -0.028.
Screening CCCCOc1c(Cl)cc(CNC(C)(C)CO)cc1OCC returned Cav32 inh 0.32, CYP2C9 inhib -5, CYP2C19 inhib 12, CYP2C9 activ 1 and CYP2C19 act 0.9.
Screening COc1ccc(NC(=O)c2nc[nH]c2C(=O)N2CCN(C(=O)OC(C)(C)C)CC2)cc1 returned Cav32 inh 0.64.
COc1ccccc1NC(=O)CS(=O)(=O)c1cccc2nsnc12 was read as Cav32 inh -0.14, CYP2C9 inhib -154, CYP2C19 inhib 40, CYP2C9 activ 2.5* and CYP2C19 act 0.6.
CCCCN(CCCC)C(=S)N/N=C/c1c(C)[nH]n(-c2ccccc2)c1=O was read as Cav32 inh 0.26, CYP2C9 inhib 42, CYP2C19 inhib 20, CYP2C9 activ 0.6 and CYP2C19 act 0.8.
For CCOC(=O)N1CCC(NC(=O)c2sc(-n3cccc3)nc2C)CC1 the results were Cav32 inh 0.67, CYP2C9 inhib -69, CYP2C19 inhib 0, CYP2C9 activ 1.7 and CYP2C19 act 1.
For CC(C)N1CC2(c3ccccc3)CN(C(C)C)CC(c3ccccc3)(C1)C2=O the results were Cav32 inh -3.4*, CYP2C9 inhib 10, CYP2C19 inhib -2, CYP2C9 activ 0.9 and CYP2C19 act 1.
Screening Cc1ccc(C)c(S(=O)(=O)NC(CC(C)C)C(=O)O)c1 (stereo not given) returned CYP2C9 inhib 11, CYP2C19 inhib 8, CYP2C9 activ 0.9 and CYP2C19 act 0.9.
For Cc1csc(NC(=O)CSc2nnc(C)n2Cc2ccco2)n1 the results were Cav32 inh 0.57, CYP2C9 inhib 14, CYP2C19 inhib 2, CYP2C9 activ 0.9 and CYP2C19 act 1.
For COc1ccc(CCNC(=O)c2cnn3c(C(F)F)cc(C)nc23)cc1OC the results were Cav32 inh -0.031, CYP2C9 inhib 47, CYP2C19 inhib 52*, CYP2C9 activ 0.5 and CYP2C19 act 0.5.
For COC(=O)c1ccccc1NC1CC(=O)N(c2c(C)cccc2C)C1=O (stereo not given) the results were Cav32 inh -2.2, CYP2C9 inhib 78*, CYP2C19 inhib 34, CYP2C9 activ 0.2 and CYP2C19 act 0.7.
